# Results published in PubChem BioAssay (NCI).
# About 83,000 compounds went through this panel and 20% of them were active in at least one assay; those are over-represented in the sample as a whole.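 Cells were grown in 96-well plates and exposed to the test compound at a single concentration for 48 hours; results are reported as percent growth, with values below 10 considered active.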 A number with no mark means an inactive call. The source made the active and inactive calls.
# How the values were obtained:
# Test in all cases: NCI-60 one-dose screen, 48 h (100 = growth as untreated, 0 = no growth, -100 = all killed)
# [1] = system: SR leukemia; details: 10 µM
# [2] = system: RPMI-8226 leukemia; details: 10 µM
# [3] = system: OVCAR-8 ovarian; details: 10 µM
# [4] = system: OVCAR-5 ovarian; details: 10 µM
# [5] = system: OVCAR-4 ovarian; details: 10 µM
# [6] = system: SK-OV-3 ovarian; details: 10 µM
# [7] = system: IGROV1 ovarian; details: 10 µM
# [8] = system: OVCAR-3 ovarian; details: 10 µM
# [9] = system: NCI/ADR-RES ovarian; details: 10 µM
# [10] = system: T-47D breast; details: 10 µM
# [11] = system: BT-549 breast; details: 10 µM
# [12] = system: MDA-MB-435 melanoma; details: 10 µM
# [13] = system: SW-620 colon; details: 10 µM
# [14] = system: MCF7 breast; details: 10 µM unless noted
# [15] = system: HCT-116 colon; details: 10 µM
# [16] = system: HCC-2998 colon; details: 10 µM
# [17] = system: KM12 colon; details: 10 µM
# [18] = system: HS 578T breast; details: 10 µM
Structure (SMILES),growth [1] [%],growth [2],growth [3] [%],growth [4] [%],growth [5] [%],growth [6] [%],growth [7] [%],growth [8] [%],growth [9] [%],growth [10] [%],growth [11] [%],growth [12],growth [13] [%],growth [14],growth [15] [%],growth [16] [%],growth [17] [%],growth [18] [%]
C[N+](C)(C)C(=O)c1ccccc1,102,111%,113,98.7,115,104,115,113,113,90.4,101,114%,107,96.2%,97.9,,,
CCC/C=C(\C)C(C)(C#N)C(=O)OCC (configuration not stated),100,95.1%,101,110,107,111,107,124,110,112,116,96.3%,109,97.1%,120,118,110,
O=[N+]([O-])c1ccc(CO)cc1,99.5,112%,109,105,104,93.7,112,113,,88.3,105,90.3%,102,91.1%,101,96.1,105,98.9
NC(CSC(c1ccccc1)(c1ccccc1)c1ccccc1)C(=O)O (configuration not stated),15.3,4.13% (active),22.6,41.8,74.6,17,63.3,15.9,93,15.5,47.4,-66.6% (active),24.8,2.58% (active),19.9,15.9,22.5,
Cc1cc2ccccc2c(O)c1C#N,108,97.4%,99.7,103,114,89.4,114,108,96,88.8,97.6,108%,104,99.3%,105,,105,
